Source: PubChem (several laboratories)
PKA-R1A act: activators of PKA-R1A holoenzyme, primary screen, biochemical, fluorescence polarization, Cy5-IP20, bovine R1A, mouse PKAc; cAMP-dependent protein kinase type I-alpha regulatory subunit (Bos taurus) + …; 0.083% of 340,000 active; AID 504707, 2011; PKA-R1A dissociation; scaled: DMSO 0%, 113 µM cGMP 100%; activation, % at 11.4 µM;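 active = percent activation above the mean of all tested compounds plus 3 SD, cut at about 19% in these data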;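 note: higher means more PKAc released from R1A so a rise in polarization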
PKA-R2B activ: activators of PKA-R2B holoenzyme, primary screen, biochemical, fluorescence polarization, Cy5-IP20, human; PKA-R2B holoenzyme dissociation; R2B truncated from residue 108, S112A mutant; 0% DMSO only, 100% 113 µM cGMP; AID 504700, 2011; 0.079% of 340,000 active; activation, % at 11.4 µM;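 active = activation above a cutoff set at the mean over all compounds plus 3 SD, cut at about 18% in these data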;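 note: higher means more holoenzyme dissociation and a rise in polarization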
Target sequence (P31323 whole entry, looked up, other chains not shown, the tested form may be a part): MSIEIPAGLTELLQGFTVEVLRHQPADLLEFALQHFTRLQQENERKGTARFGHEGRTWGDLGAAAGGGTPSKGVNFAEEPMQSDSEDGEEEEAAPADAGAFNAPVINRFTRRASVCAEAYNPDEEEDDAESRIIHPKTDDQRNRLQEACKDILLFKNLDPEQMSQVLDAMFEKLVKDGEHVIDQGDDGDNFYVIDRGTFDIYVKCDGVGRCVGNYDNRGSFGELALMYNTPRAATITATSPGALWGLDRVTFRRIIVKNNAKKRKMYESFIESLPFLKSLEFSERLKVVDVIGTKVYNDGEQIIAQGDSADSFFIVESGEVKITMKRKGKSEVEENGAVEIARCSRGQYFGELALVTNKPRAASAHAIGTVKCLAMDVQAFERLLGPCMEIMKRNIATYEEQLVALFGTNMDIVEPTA
MsrA act: bovine MsrA enzyme activators, primary screen, biochemical, absorbance, HTS. activation, % at 10.6 µM. Methionine sulfoxide reductase A (Bos taurus). purified bovine MsrA, absorbance read-out. 0.3% of 360,000 active; in the data active = activation above about 7.5%
MsrA inhibitor: bovine MsrA enzyme inhibitors, primary screen, biochemical, absorbance, HTS; inhibition, % at 15.5 µM; 0.75% of 360,000 active; purified bovine MsrA, absorbance read-out; in the data active = inhibition above about 4.5%
SUMO Mot1 rescue: yeast Mot1-301 growth rescue at high temperature, primary screen, SUMOylation pathway inhibitor project, S. cerevisiae, ATP luminescence, 38.5C | S. cerevisiae Mot1-301 growth rescue; percent above DMSO median, 100 means doubled | growth rescue, % at 18.8 µM | 1% of 320,000 active;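 active = every valid replicate shows activation above 250% relative to neutral control wells; inactive = the rest, any valid replicate at or below 250%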
Mot1 SUMO dose: growth restoration of Mot1-301 yeast on galactose, dose response, SUMO pathway inhibitor project, whole organism, S. cerevisiae, ATP luminescence, cherry-picked samples. S. cerevisiae Mot1-301 galactose growth, 24 h; -100 = growth of slx-deleted rescue strain. 2,300 tested, under 10 active. shares compounds with SUMO Mot1 rescue. growth activity, percent, % at 42 µM. AID 493004, 2010;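 active = Signal drops as the depositor expects, and the fitted half-maximal dose is no more than ten times the top valid tested dose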;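 note: more negative values mean stronger growth rescue toward the control strain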
Numbers stand for hits; – = inactive; · = not tested or not shown; + = active, no number; ! = a repeat was not active. Compounds with a hit are over-represented: about 2% of the library has one in this group of screens.

SMILES	PKA-R1A act	PKA-R2B activ	MsrA act	MsrA inhibitor	SUMO Mot1 rescue	Mot1 SUMO dose
COc1cccc(C(=O)N2CCC[C@@H]2C(=O)N2CCC[C@@H]2C(=O)NCc2ccccc2)c1	·	·	·	–	·	·
CCn1c(SCC(=O)OC)nnc1-c1ccncc1	–	–	–	–	825.5	–
O=C(NNC(=O)c1ccc(-n2cncn2)c([N+](=O)[O-])c1)c1ccc(Cl)cc1	–	–	–	–	672	–
CC(C)C[C@H](NC(=O)c1ccccc1)C(=O)N1CCC[C@H]1C(=O)NCc1ccccc1	·	·	·	–	·	·
CCc1c(-c2ccc(F)cc2F)ncn1CCc1ccccc1OC	·	·	·	–	·	·
O=C(N[C@H](Cc1ccccc1)C(=O)O)[C@H]1O[C@@H](n2ccc(=O)[nH]c2=O)[C@H](O)[C@@H]1O	·	·	·	–	·	·
Cc1ccccc1-n1c(-c2cccnc2)n[nH]c1=S	–	–	–	·	+	–
Cc1ccc(NC(=S)NNC(=O)c2ccc(N3CCOCC3)c([N+](=O)[O-])c2)cc1C	–	–	–	–	366	–
NS(=O)(=O)c1ccc(CCNC(=O)CN2CCN(c3ccc(F)cc3)CC2)cc1	–	–	–	–	650.4	–
COc1ccc2[nH]c(C(=O)Nc3ccc(C)c(F)c3)cc2c1	–	–	–	–	–	·
COc1cccc(C(=O)N2CCC[C@H]2C(=O)N2CCC[C@H]2C(=O)N[C@@H](C)c2ccccc2)c1	·	·	–	–	·	·
Nc1[nH]c(C(=O)c2ccccc2)c(-c2ccccc2C(F)(F)F)c1C(=O)NCCc1c[nH]c2ccccc12	·	·	–	–	·	·
C=CCNC(=S)N(C)[C@H]1C[C@H]2c3cc(-c4ccccc4C)ccc3CCN2C[C@H]1[C@H](C)O	·	·	·	–	·	·
Cc1ccc(S(=O)(=O)N2[C@@H](c3ccccc3F)C(C(=O)O)=CC[C@H]2c2ccc3c(c2)OCO3)cc1	–	–	–	–	497	–
CC1(C)NC(=O)N(CC(=O)O)C1=O	–	–	–	–	573.8	–
Cc1ccc(N2C(=O)C3CCCN3C2=S)cc1 (stereo unspecified)	–	–	–	–	–	·
CN(C(=O)CSc1nc(-c2ccccc2)c(-c2ccccc2)o1)C1CCS(=O)(=O)C1 (stereo unspecified)	–	–	–	–	543	–
O=C(Nc1ccc(OC(F)(F)F)cc1)c1ccc2ccccc2n1	–	–	–	–	645	–
CNc1ncn(-c2c(C)cccc2C)c(=O)n1	·	·	·	–	·	·
COC(=O)[C@]12C[C@H](CC(=O)N3CCOCC3)C(=O)N(CCc3ccc(OC)c(OC)c3)C1=C[C@H](C(C)(C)C)O[C@@H]2C	·	·	·	–	·	·
CC1CCCC(C)N1C(=O)CSc1nnnn1-c1cccc2c1CCCC2 (stereo unspecified)	–	–	–	–	414	–
O=C(O)c1ccc(C2(c3ccc(C(=O)O)cc3)OC(=O)c3ccccc32)cc1	–	–	–	–	–	·
CCN1CCN(C(=O)c2ccc3nc(-c4ccccc4)c(-c4ccccc4)nc3c2)CC1	–	–	–	–	474.1	–
COc1ccc(C(=O)Nc2ccc(S(=O)(=O)N(C)c3ccccc3)cc2)cc1	–	–	–	–	–	·
S=C(c1ccc(N2CCOCC2)cc1)N1CCCCC1	–	–	–	–	367.2	–
SMILES	PKA-R1A act	PKA-R2B activ	MsrA act	MsrA inhibitor	SUMO Mot1 rescue	Mot1 SUMO dose
CSCCC(NC(=O)OCc1ccccc1)C(=O)NC(Cc1c[nH]c2ccccc12)C(=O)O (stereo unspecified)	·	·	·	–	·	·
S=c1[nH]nc(-c2ccco2)n1-c1ccc(Br)cc1	–	–	–	–	532	–
CCC(=O)N(Cc1ccc2c(c1)OCO2)Cc1cc2cc(OC)ccc2[nH]c1=O	–	–	–	–	375.6	–
CCN1C(=O)N(C(C)=O)[C@H]2C[C@H](C(=O)N3CCCC3)[C@H](C)[C@H](c3ccccc3)C[C@H]21	·	·	·	–	·	·
C[C@@H]1ON(C)[C@H]2C[C@H]3c4cc(Nc5ccccc5)ccc4CCN3C[C@@H]12	·	·	·	–	·	·
Cc1ccccc1-c1nnnn1C1CCS(=O)(=O)C1 (stereo unspecified)	–	–	–	–	+	–
CCCN(CCC)C(=O)CSc1ncccc1C(=O)O	–	–	–	–	399	–
CN(C)c1ccc(C(=O)N2CCCC(CCC(=O)N3CCN(c4ccccn4)CC3)C2)cc1 (stereo unspecified)	–	–	–	–	553.6	–
CCCCC(O)(CCCC)C(=O)NN(C(=O)OC)c1ccc(C)cc1	–	–	–	–	446.2	–
COCCn1c(SCC(=O)NNC(=O)c2ccccc2)nc2ccccc2c1=O	–	–	–	–	–	·
NC(=O)c1nsc(C(=O)N(Cc2ccc(F)cc2)C(C(=O)NC2CCCC2)c2ccco2)c1N (stereo unspecified)	–	–	–	–	875.8	–
C[C@@]12C(=O)Nc3ccc(F)cc3C(=O)N1[C@H]1c3ccccc3OC[C@@H]1[C@@H]2c1ccccc1	–	–	–	·	+	–
O=C(CN1CCN(C(=O)c2ccccc2)CC1)Nc1ncc(Br)cc1Br	–	–	–	–	+	–
COc1ccc(C)cc1NC(=O)Cn1c(=O)oc2ccccc21	–	–	–	–	486.3	–
CC/C(=N/Nc1ccccc1C)c1cnnc(SC)n1	–	–	–	–	–	·
CNC(=O)c1ccccc1S(=O)c1ccccc1COC(C)=O (stereo unspecified)	–	–	–	–	383.6	–
CN(CC(=O)Nc1sccc1C#N)Cc1ccccc1	–	–	–	–	487	–
CCC(C)[C@H](NC(=O)Nc1ccc(S(N)(=O)=O)cc1)C(=O)OC (stereo partly specified)	–	–	–	–	742.7	–
O=C1NC(c2ccc(Br)cc2)c2c(-c3ccccc3)n[nH]c21 (stereo unspecified)	·	·	·	–	·	·
CCOc1ccc(/C=N/NC(=O)c2ccc(CSc3nc4ccccc4[nH]3)cc2)cc1	–	–	–	–	508.1	–
CN/C(=C/[N+](=O)[O-])NCCSCc1ccc(CN(C)C)o1	–	–	–	–	860!	–
Cc1cc(N2CCNC[C@@H]2C)ccc1N1C[C@@H](C)O[C@@H](C)C1	·	·	·	–	·	·
CCOC(=O)c1cnc2ccc(OCC)cc2c1N1CCN(C)CC1	–	–	–	–	–	·
Cc1cc2c(nc1C)CCCN2S(=O)(=O)c1ccccc1	·	·	·	–	·	·
COCCN1Cc2cc(C(=O)OC)c3c(c2C1=O)c1cc(F)ccc1n3S(=O)(=O)c1cccc(C)c1	·	·	·	–	·	·
CCCCOCC1CN(CCCC)S(=O)(=O)c2c(Oc3ccc(C)cc3)cccc2O1 (stereo unspecified)	·	·	·	–	·	·
Cn1c(NCc2ccco2)nc2ccccc21	–	–	–	–	–	·
